The results in this text go back to paper doi:10.1101/2024.03.05.583629.

The assay concerns the target pT7_6His-AlfaTag-ZIF268 (human, UniProt P18146 335-423). In words: PADIT-seq. As to conditions: dsDNA, one strand shown.
The sequence “CTCGAGGATATCAAGATCTGGCCTCGGCCGCCCCCGCGGAACCTCTAGCTAGCCGACTCACTATAGGGATAATCGCCCTGAGCAAAGACC” registered a binding signal of 1.56 ± 0.0899 log2FC.
The figure for “CTCGAGGATATCAAGATCTGGCCTCGGCCGCCCATACGGAACCTCTAGCTAGCCGACTCACTATAGGGATAATCGCCCTGAGCAAAGACC” is 0.364 ± 0.092 log2FC.
Consider “CTCGAGGATATCAAGATCTGGCCTCGGCCGCCCAAGTGGAACCTCTAGCTAGCCGACTCACTATAGGGATAATCGCCCTGAGCAAAGACC”, for which the binding signal came to 0.0066 ± 0.0917 log2FC.
The figure for “CTCGAGGATATCAAGATCTGGCCTCGGCGCGTGGGTGGGAACCTCTAGCTAGCCGACTCACTATAGGGATAATCGCCCTGAGCAAAGACC” is 4.08 ± 0.0892 log2FC; for “CTCGAGGATATCAAGATCTGGCCTCGGCGCGTGGTGTGGAACCTCTAGCTAGCCGACTCACTATAGGGATAATCGCCCTGAGCAAAGACC” it is 0.166 ± 0.105 log2FC.
With “CTCGAGGATATCAAGATCTGGCCTCGGCGCGTGGAGGGGAACCTCTAGCTAGCCGACTCACTATAGGGATAATCGCCCTGAGCAAAGACC”, the binding signal came out at 0.222 ± 0.116 log2FC.
The figure for “CTCGAGGATATCAAGATCTGGCCTCGGCCGCCCACAAGGAACCTCTAGCTAGCCGACTCACTATAGGGATAATCGCCCTGAGCAAAGACC” is 0.545 ± 0.102 log2FC.
In turn, “CTCGAGGATATCAAGATCTGGCCTCGGCGCGTGGTGGGGAACCTCTAGCTAGCCGACTCACTATAGGGATAATCGCCCTGAGCAAAGACC” gave a binding signal of 0.205 ± 0.103 log2FC.
The figure for “CTCGAGGATATCAAGATCTGGCCTCGGCGCGTGGATTGGAACCTCTAGCTAGCCGACTCACTATAGGGATAATCGCCCTGAGCAAAGACC” is 0.000823 ± 0.102 log2FC.
For “CTCGAGGATATCAAGATCTGGCCTCGGCGTTCCACGCGGAACCTCTAGCTAGCCGACTCACTATAGGGATAATCGCCCTGAGCAAAGACC”, the binding signal was 0.016 ± 0.0847 log2FC.
The figure for “CTCGAGGATATCAAGATCTGGCCTCGGCCGCTGCCGCGGAACCTCTAGCTAGCCGACTCACTATAGGGATAATCGCCCTGAGCAAAGACC” is 0.0482 ± 0.0994 log2FC; for “CTCGAGGATATCAAGATCTGGCCTCGGCCTGTGGGCGGGAACCTCTAGCTAGCCGACTCACTATAGGGATAATCGCCCTGAGCAAAGACC” it is 2.23 ± 0.0754 log2FC.
In turn, “CTCGAGGATATCAAGATCTGGCCTCGGCCGCCCATGGGGAACCTCTAGCTAGCCGACTCACTATAGGGATAATCGCCCTGAGCAAAGACC” came in with a binding signal of 0.0348 ± 0.099 log2FC.
The figure for “CTCGAGGATATCAAGATCTGGCCTCGGCCGCACACGCGGAACCTCTAGCTAGCCGACTCACTATAGGGATAATCGCCCTGAGCAAAGACC” is 0.422 ± 0.0927 log2FC.
The figure for “CTCGAGGATATCAAGATCTGGCCTCGGCCGCCCACTCGGAACCTCTAGCTAGCCGACTCACTATAGGGATAATCGCCCTGAGCAAAGACC” is 0.873 ± 0.0842 log2FC; for “CTCGAGGATATCAAGATCTGGCCTCGGCGCGTGGAAAGGAACCTCTAGCTAGCCGACTCACTATAGGGATAATCGCCCTGAGCAAAGACC” it is 0.108 ± 0.113 log2FC; for “CTCGAGGATATCAAGATCTGGCCTCGGCGCGTGGTGAGGAACCTCTAGCTAGCCGACTCACTATAGGGATAATCGCCCTGAGCAAAGACC” it is 0.258 ± 0.102 log2FC.
The figure for “CTCGAGGATATCAAGATCTGGCCTCGGCCGCCCACCGGGAACCTCTAGCTAGCCGACTCACTATAGGGATAATCGCCCTGAGCAAAGACC” is 0.114 ± 0.0972 log2FC.
In turn, “CTCGAGGATATCAAGATCTGGCCTCGGCCGCCCACGCGGAACCTCTAGCTAGCCGACTCACTATAGGGATAATCGCCCTGAGCAAAGACC” had a binding signal of 2.69 ± 0.0695 log2FC.
The figure for “CTCGAGGATATCAAGATCTGGCCTCGGCGCGTGGTCCGGAACCTCTAGCTAGCCGACTCACTATAGGGATAATCGCCCTGAGCAAAGACC” is 0.192 ± 0.0971 log2FC; for “CTCGAGGATATCAAGATCTGGCCTCGGCTTGCCACGCGGAACCTCTAGCTAGCCGACTCACTATAGGGATAATCGCCCTGAGCAAAGACC” it is 0.107 ± 0.166 log2FC.
The figure for “CTCGAGGATATCAAGATCTGGCCTCGGCAACCCACGCGGAACCTCTAGCTAGCCGACTCACTATAGGGATAATCGCCCTGAGCAAAGACC” is 0.721 ± 0.102 log2FC; for “CTCGAGGATATCAAGATCTGGCCTCGGCGGCCCACGCGGAACCTCTAGCTAGCCGACTCACTATAGGGATAATCGCCCTGAGCAAAGACC” it is 0.55 ± 0.0922 log2FC.
The figure for “CTCGAGGATATCAAGATCTGGCCTCGGCGCGTGGATCGGAACCTCTAGCTAGCCGACTCACTATAGGGATAATCGCCCTGAGCAAAGACC” is 0.142 ± 0.102 log2FC; for “CTCGAGGATATCAAGATCTGGCCTCGGCGTGTGGGCGGGAACCTCTAGCTAGCCGACTCACTATAGGGATAATCGCCCTGAGCAAAGACC” it is 3.29 ± 0.0753 log2FC.
In turn, “CTCGAGGATATCAAGATCTGGCCTCGGCGCGTGGTTGGGAACCTCTAGCTAGCCGACTCACTATAGGGATAATCGCCCTGAGCAAAGACC” returned a binding signal of 0.34 ± 0.0919 log2FC.
